# Screening data: PubChem, Bradner/Qi Labs at DFCI
# CBX7 inh = CBX7 inhibition, primary AlphaScreen. normalised signal (fraction of DMSO) (concentration not given with the values). 1.1% of 66,000 active. AID 1224903. AlphaScreen His6-CBX7 / biotin-H3K27me3 peptide binding; active compounds read low. O95931; in the data active means normalised signal below about 0.5
# Target sequence (O95931 whole entry, looked up): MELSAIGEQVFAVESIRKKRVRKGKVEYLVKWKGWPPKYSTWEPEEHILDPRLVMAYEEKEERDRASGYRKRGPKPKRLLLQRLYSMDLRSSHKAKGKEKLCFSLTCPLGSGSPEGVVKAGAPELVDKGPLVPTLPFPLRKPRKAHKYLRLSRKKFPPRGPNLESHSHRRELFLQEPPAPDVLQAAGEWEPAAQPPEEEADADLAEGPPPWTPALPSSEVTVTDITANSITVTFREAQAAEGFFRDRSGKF
# A number is an active result; - = inactive. The full list was thinned out, with hits kept by preference.
SMILES,CBX7 inh
Cc1ccc(NCC(O)Cn2c3c(c4cc(C)ccc42)CCCC3)c(C)c1 (stereo not given),0.475
O=C1CN(C(=O)COc2ccccc2)C(c2ccccc2)c2cc(Br)ccc2N1 (stereo not given),0.477
COc1ccc(Nc2nc(-c3ccccc3Cl)nc3ccccc23)cc1,-
CC(NS(=O)(=O)c1ccc(F)cc1)C(c1cccs1)N1CCN(C)CC1 (stereo not given),-
Cc1sc2ncn(CC(=O)NCCCC(=O)NCCCN3CCOCC3)c(=O)c2c1C,-
Cc1oc(-c2ccc(Cl)cc2)nc1CSCC(=O)NC1CC1,-
Cc1ccc(N(CC(=O)NCCc2ccc(Cl)cc2)S(=O)(=O)c2cccnc2)cc1,-
COc1ccc(NC(=O)C2CCN(c3nnc(-n4cccc4)s3)CC2)cc1Cl,-
COc1ccccc1CNc1ccc2c(c1)ncn2-c1ccccc1OC,-
O=C(Nc1ccc2nc3n(c(=O)c2c1)CCCCC3)c1cc2ccccc2[nH]1,-
COc1cccc(CNC(=O)CCc2cn(Cc3ccc(C)cc3)c3ccccc23)c1,-
Cc1cccc(C)c1NC(=O)CC1C(=O)N(Cc2ccccc2)C(C)c2nc3ccccc3n21 (stereo not given),-
COc1ccc(OCCn2c(=N)n(Cc3ccccc3C)c3ccccc32)cc1,-
CCc1cccc(C)c1NC(=O)c1cccc2c1C(=O)N(Cc1cccnc1)C2,-
COc1ccc(CN2C(=O)c3cccnc3C2Nc2cc(Cl)ccc2OC)cc1 (stereo not given),0.00532
O=C(O)C1CCCCC1C(=O)N1CCN(c2nc(-c3ccccc3)c3ccccc3n2)CC1 (stereo not given),-
Cc1c(C)n(CC(O)CNCc2ccccc2)c2ccccc12 (stereo not given),-
O=C(O)c1ccc(Nc2nc(-c3ccccc3)cs2)cc1,-
COc1ccc(-n2cnc3cc(NCc4ccc(OC)c(OC)c4)ccc32)cc1,-
COc1ccccc1OCCOc1ccc(-c2nc3sc4c(c3c(=O)[nH]2)CCCC4)cc1,-
COc1ccc(N2CCN(C(=O)c3cccc4c3C(=O)N(Cc3cccnc3)C4)CC2)cc1,-
O=C(CN1CCCCC1)Nc1c2c(nc3ccccc13)N(c1cccc(Cl)c1)CC2,-
Cc1cccc(-c2noc(CN(C(=O)COc3ccc(C(C)C)cc3Br)C(C)C)n2)c1,-
COc1ccc(CNc2ccc3c(c2)ncn3C)c(OC)c1,-
NC(=O)c1oc2ccccc2c1NC(=O)c1ccc(S(=O)(=O)N2CCCc3ccccc32)cc1,-
SMILES,CBX7 inh
OCc1cn(-c2ccccc2)nc1-c1ccc(F)cc1,-
O=C(Nc1nc(-c2ccc(Cl)cc2)cs1)c1ccc2c(c1)OCO2,-
CCc1ccc(NC(=O)CSc2nccn2-c2cccc(OC)c2)cc1,-
COc1ccc(-c2nc(-c3ccccc3)c(-c3ccccc3)[nH]2)c(OC)c1,0.37
O=C(Nc1c2c(nc3c1CCC3)CCCC2)c1ccccn1,0.14
O=C(CCCN1C(=O)c2ccccc2C1=O)Nc1c2c(nc3c1CCC3)CCC2,-
Fc1ccccc1-c1nc(NCc2ccccc2Cl)c2ccccc2n1,-
CCc1ccc(C(=O)CC2(O)C(=O)N(Cc3ccc(Cl)cc3)c3ccccc32)cc1 (stereo not given),0.423
CC(C)Sc1oc(-c2cccs2)nc1S(=O)(=O)c1ccc(Br)cc1,-
CCCCN(CCCC)S(=O)(=O)c1ccc(C(=O)Nc2nc(-c3ccncc3)cs2)cc1,-
Cc1cccc2sc(NC(=O)c3ccc(CNc4c(N5CCCCC5)c(=O)c4=O)cc3)nc12,-
COc1ccc(C(NC(=O)CCc2ccccc2)c2ccc3cccnc3c2O)cc1OC (stereo not given),0.039
COc1ccc(-c2nnc(NC(=O)c3ccc(S(=O)(=O)N4CCCC4)cc3)o2)c(OC)c1,-
CCc1ccc(NC(=O)Cn2c(SCc3ccc(F)cc3)nc3ccncc32)cc1,-
C=CCc1ccccc1OCC(O)CN1CCN(C(C)=O)CC1 (stereo not given),-
COc1ccc(-c2nnc(NC(=O)c3ccc(S(=O)(=O)N(C)C)cc3)o2)cc1,0.037
Cc1ccc2nc(-c3c[nH]c4ccccc34)c(Nc3ccc(F)cc3)n2c1,-
CCCCN(CCCC)S(=O)(=O)c1ccc(C(=O)Nc2nnc(-c3ccccc3Cl)o2)cc1,-
Nc1nonc1-n1nnc(C(=O)N2CCCCCC2)c1-c1ccccc1,-
Cc1ccc(Cl)cc1NC1c2ncccc2C(=O)N1Cc1ccc(F)cc1 (stereo not given),-
CC(C)n1cnc2cc(NCc3ccc(Cl)cc3)ccc21,0.405
Cc1ccc(Nc2c(-c3ccccc3)nc3ccc(C)cn23)cc1,-
CC1CCc2cc(F)ccc2N1C(=O)CCCN1C(=O)c2cccnc2C1=O (stereo not given),0.466
CCOc1ccc2nc(N3CCCC(C(=O)N4CCC(C(N)=O)CC4)C3)sc2c1 (stereo not given),-
CC(=O)c1ccc(NC(=O)CSc2nc3ccccc3[nH]2)cc1,-
Cc1ccc(Cl)cc1NC(=O)C(Cc1ccccc1)NS(=O)(=O)c1ccc2c(c1)CCC(=O)N2 (stereo not given),-
O=C1CC(Cc2ccc(Cl)cc2)C(=O)N1C1CCCCC1 (stereo not given),-
COc1ccc2cc(CCNC(C)=O)c(=O)[nH]c2c1,-
